Our source for the Potency values is PubChem BioAssay (Tox21).

Values joined by “and” are separate entries in the source; they are usually repeats but may differ in a detail not shown here. Equal values may be shown once. Records with an inconclusive call do not appear. Some compounds were tested as several samples or in several runs, with calls that do not always agree. Active and inactive are the calls of the source. Calls follow the shape of the dose curve; as a rule, active = well fitted curve in the direction sought with a large enough effect in the repeat runs; inconclusive = weak or mixed curves; inactive = no such curve, though single readings can be large; an effect the other way counts as inactive or inconclusive.

The target in test [1] is Cytochrome P450 2D6 (Homo sapiens) (UniProt P10635). Description: Cytochrome P450 Family 2 Subfamily D Member 6 (CYP2D6) small molecule antagonists: luciferase reporter qHTS assay (AID 1671196). Also: nearly all actives have a fitted effect of over 50% in size. Also: potency is read from the fitted curve at half-maximal effect. As to conditions: P450-Glo CYP2D6 enzyme assay, luciferin luminescence, 1 h; series mostly up to 115 µM. In short, it runs like this:
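Test chemicals meet CYP2D6 plus proluciferin substrate (10 min, RT); NADPH regenerating solution then drives turnover for 1 h. Detection reagent halts the reaction; luminescence measured after 20 min.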

Test [2] has as its target Cytochrome P450 2C19 (Homo sapiens) (UniProt P33261). Nature of the test: Cytochrome P450 Family 2 Subfamily C Member 19 (CYP2C19) small molecule antagonists: luciferase reporter qHTS assay (AID 1671197). Also: nearly all actives have a fitted effect of over 65% in size. Also: potency is read from the fitted curve at half-maximal effect. As to conditions: P450-Glo CYP2C19 enzyme, luciferin luminescence, 1 h; series mostly up to 115 µM. In outline: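 First, compounds are pinned into enzyme-substrate mix and held 10 min at room temperature. Second, NADPH regeneration solution is added and plates incubate 1 h at 37C. Third, detection reagent is added and luminescence read after 20 min.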
For orientation: A reporter such as luciferase makes a cellular process visible.

The target in test [3] is Cytochrome P450 2C9 (Homo sapiens) (UniProt P11712). Nature of the test: Cytochrome P450 Family 2 Subfamily C Member 9 (CYP2C9) small molecule antagonists: luciferase reporter qHTS assay (AID 1671198). Also: nearly all actives have a fitted effect of over 50% in size. Also: potency is read from the fitted curve at half-maximal effect. Particulars: P450-Glo CYP2C9 enzyme assay, luciferin luminescence; series mostly up to 115 µM. In short, it runs like this: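 P450-Glo proluciferin substrate with CYP2C9 enzyme; 10 min RT preincubation, then NADPH regeneration 1 h at 37C; luciferin detection reagent 20 min RT, luminescence in relative luminescence units.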

Test [4] addresses Voltage-gated inwardly rectifying potassium channel KCNH2 (Homo sapiens) (UniProt Q12809). Nature of the test: Human Ether-a-go-go-Related Gene (hERG) channel small molecule antagonists: fluorescence cell-based qHTS assay (AID 1671200).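 Also: hERG-expressing U2OS cells given a thallium stimulus after FluxOR II dye loading; nearly all actives have a fitted effect of over 50% in size.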 Particulars: hERG-U2OS cells, FluxOR thallium flux fluorescence; series mostly up to 76.8 µM. In short, it runs like this: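 U2OS cells expressing the channel were plated at 1000 cells/well, incubated overnight at 37 C, then loaded with FluxOR II thallium-sensitive dye for 1 h at room temperature in the dark, with a further 10 min at room temperature before stimulation.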

Test [5] concerns the target Cytochrome P450 1A2 (Homo sapiens) (UniProt P05177). Nature of the test: Cytochrome P450 Family 1 Subfamily A Member 2 (CYP1A2) small molecule antagonists: luciferase reporter qHTS assay (AID 1671199). Also: nearly all actives have a fitted effect of over 50% in size. Also: potency is read from the fitted curve at half-maximal effect. As to conditions: P450-Glo CYP1A2 enzyme, luciferin luminescence, 1 h; series mostly up to 115 µM. In short, it runs like this:
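Steps: enzyme-substrate mix dispensed; test compounds and furafylline control pinned in; 10 min room temperature; NADPH regeneration solution added, 1 h; reaction stopped with luciferin detection reagent; luminescence read after 20 min.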

Test [6] addresses Cytochrome P450 3A4 (Homo sapiens) (UniProt P08684). Description: Cytochrome P450 Family 3 Subfamily A Member 4 (CYP3A4) small molecule antagonists: luciferase reporter qHTS assay (AID 1671201). Also: nearly all actives have a fitted effect of over 50% in size. Particulars: P450-Glo CYP3A4 enzyme, luciferin luminescence, 1 h; series mostly up to 115 µM. In short, it runs like this:
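P450-Glo CYP3A4 system with proluciferin substrate; compounds preincubated 10 min RT with enzyme-substrate mix, then NADPH regeneration added for 1 h RT. Detection reagent 20 min, luminescence read as relative luminescence units.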

Chain of Cytochrome P450 1A2 (Homo sapiens) (P05177 whole entry, looked up): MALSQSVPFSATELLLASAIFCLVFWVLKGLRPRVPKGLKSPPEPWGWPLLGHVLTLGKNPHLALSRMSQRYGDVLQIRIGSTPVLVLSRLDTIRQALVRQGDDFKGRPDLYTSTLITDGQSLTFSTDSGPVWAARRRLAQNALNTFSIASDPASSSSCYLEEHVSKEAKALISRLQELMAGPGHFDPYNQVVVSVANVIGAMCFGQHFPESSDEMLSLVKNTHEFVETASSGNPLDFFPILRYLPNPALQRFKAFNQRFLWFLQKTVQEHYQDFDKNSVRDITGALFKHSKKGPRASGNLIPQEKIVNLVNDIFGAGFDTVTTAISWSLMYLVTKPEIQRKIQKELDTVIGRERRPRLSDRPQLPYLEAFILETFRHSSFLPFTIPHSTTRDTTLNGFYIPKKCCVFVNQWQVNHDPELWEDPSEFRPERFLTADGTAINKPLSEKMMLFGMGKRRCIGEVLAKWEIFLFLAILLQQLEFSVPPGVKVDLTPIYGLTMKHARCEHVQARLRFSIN
Chain of Cytochrome P450 2C9 (Homo sapiens) (P11712 whole entry, looked up): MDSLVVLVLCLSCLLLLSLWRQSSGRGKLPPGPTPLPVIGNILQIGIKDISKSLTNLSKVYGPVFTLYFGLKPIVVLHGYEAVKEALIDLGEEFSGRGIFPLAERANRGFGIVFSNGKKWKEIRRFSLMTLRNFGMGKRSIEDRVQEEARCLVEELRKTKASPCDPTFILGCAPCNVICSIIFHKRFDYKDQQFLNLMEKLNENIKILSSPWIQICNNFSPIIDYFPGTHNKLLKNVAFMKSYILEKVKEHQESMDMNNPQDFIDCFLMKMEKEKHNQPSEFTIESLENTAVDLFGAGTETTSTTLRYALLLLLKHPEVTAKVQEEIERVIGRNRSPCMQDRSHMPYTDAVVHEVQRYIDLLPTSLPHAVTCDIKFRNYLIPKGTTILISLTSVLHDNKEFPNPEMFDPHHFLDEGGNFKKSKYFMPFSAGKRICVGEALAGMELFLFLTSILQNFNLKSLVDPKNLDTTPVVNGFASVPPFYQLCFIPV
Chain of Cytochrome P450 3A4 (Homo sapiens) (P08684 whole entry, looked up): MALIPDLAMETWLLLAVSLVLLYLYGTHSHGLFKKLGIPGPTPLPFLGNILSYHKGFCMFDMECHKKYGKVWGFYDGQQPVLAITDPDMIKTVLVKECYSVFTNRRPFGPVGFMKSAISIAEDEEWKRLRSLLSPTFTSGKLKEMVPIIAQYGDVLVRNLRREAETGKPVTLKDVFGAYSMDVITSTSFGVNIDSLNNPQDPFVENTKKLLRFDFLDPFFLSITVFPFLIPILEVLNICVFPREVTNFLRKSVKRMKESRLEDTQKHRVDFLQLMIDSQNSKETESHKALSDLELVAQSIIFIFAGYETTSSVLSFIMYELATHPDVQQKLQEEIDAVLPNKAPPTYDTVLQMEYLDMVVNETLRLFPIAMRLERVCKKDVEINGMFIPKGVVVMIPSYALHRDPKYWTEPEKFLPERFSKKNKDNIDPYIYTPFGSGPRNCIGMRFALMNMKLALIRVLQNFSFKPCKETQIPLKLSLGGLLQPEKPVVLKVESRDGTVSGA
Chain of Cytochrome P450 2D6 (Homo sapiens) (P10635 whole entry, looked up): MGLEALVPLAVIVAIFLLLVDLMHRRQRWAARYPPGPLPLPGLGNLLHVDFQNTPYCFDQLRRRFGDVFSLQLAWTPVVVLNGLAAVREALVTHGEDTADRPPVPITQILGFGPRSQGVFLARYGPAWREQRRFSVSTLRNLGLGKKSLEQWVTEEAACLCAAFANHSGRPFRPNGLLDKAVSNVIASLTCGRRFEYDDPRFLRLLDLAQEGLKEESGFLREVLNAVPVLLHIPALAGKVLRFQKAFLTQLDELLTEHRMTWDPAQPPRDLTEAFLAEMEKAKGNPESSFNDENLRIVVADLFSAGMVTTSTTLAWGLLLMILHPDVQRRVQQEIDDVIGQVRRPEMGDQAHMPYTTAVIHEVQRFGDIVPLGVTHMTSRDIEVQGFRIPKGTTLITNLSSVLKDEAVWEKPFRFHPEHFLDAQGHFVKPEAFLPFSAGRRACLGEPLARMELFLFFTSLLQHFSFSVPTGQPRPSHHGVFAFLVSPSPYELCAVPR
Chain of Cytochrome P450 2C19 (Homo sapiens) (P33261 whole entry, looked up): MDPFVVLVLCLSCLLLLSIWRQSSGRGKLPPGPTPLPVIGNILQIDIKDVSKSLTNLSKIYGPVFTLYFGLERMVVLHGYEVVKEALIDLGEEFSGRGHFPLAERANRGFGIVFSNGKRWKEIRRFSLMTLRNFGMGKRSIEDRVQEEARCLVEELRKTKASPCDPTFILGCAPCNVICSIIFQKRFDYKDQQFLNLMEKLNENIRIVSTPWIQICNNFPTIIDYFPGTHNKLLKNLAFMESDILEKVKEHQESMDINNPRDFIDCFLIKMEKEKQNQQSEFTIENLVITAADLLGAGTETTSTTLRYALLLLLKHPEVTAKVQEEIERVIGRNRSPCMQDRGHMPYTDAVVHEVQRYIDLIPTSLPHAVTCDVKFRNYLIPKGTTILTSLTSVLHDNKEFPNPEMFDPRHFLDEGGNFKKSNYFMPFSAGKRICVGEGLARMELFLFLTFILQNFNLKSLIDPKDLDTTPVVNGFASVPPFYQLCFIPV
Chain of Voltage-gated inwardly rectifying potassium channel KCNH2 (Homo sapiens) (Q12809 whole entry, looked up): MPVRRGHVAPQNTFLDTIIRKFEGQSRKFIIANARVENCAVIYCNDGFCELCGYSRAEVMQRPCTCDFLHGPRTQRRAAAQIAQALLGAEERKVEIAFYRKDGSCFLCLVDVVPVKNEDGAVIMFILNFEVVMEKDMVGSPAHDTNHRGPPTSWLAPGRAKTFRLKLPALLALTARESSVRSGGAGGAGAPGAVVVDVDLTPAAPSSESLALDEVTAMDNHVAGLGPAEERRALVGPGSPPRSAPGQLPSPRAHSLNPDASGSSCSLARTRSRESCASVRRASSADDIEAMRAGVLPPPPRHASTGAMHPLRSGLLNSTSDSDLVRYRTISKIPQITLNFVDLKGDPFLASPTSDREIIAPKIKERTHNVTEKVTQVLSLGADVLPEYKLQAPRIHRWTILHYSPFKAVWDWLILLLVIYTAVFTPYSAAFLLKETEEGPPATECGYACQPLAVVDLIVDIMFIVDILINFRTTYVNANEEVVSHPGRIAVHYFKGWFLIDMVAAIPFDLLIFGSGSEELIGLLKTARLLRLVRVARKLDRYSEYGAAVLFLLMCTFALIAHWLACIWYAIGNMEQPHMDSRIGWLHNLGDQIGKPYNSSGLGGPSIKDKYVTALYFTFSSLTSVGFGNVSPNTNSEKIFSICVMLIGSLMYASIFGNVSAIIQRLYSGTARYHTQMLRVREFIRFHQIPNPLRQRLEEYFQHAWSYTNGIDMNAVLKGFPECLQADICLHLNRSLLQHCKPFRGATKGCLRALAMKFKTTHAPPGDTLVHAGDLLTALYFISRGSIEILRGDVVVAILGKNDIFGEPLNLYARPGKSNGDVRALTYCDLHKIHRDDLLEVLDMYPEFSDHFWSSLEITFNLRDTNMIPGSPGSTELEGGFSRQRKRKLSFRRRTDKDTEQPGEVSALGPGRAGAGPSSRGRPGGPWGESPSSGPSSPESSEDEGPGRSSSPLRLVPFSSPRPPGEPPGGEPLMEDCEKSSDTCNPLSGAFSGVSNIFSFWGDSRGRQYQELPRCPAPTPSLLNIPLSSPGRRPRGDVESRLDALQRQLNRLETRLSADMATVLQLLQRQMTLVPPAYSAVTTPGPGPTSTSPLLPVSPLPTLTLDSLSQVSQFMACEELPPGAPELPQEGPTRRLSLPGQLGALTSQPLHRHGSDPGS

Consider `Nc1ccc(N=Nc2ccccc2)c(N)n1`, for which the Potency in test [1] was 40.1 µM (active) and 35.6 µM (active) and 12.3 µM (active); in test [2], 20.1 µM (active) and 28.3 µM (active) and 9.77 µM (active); in test [3], 20.1 µM (active) and 28.3 µM (active) and 17.4 µM (active). For the same compound, the Potency entry in test [4] is “inactive”.
`C#C[C@]1(O)CC[C@H]2[C@@H]3CCc4cc(O)ccc4[C@H]3CC[C@@]21C`: the Potency result in test [1] and in test [4] was “inactive” each time. The Potency in test [2] was 7.05 µM (active) and 10 µM (active) and 13.8 µM (active); in test [5], “inactive and 17.4 µM (active)”.
With `O=[N+]([O-])c1ccc(O)cc1`, the Potency in test [2] is 33 µM (active); in test [5], 20.8 µM (active) and inactive. Also, the Potency entry in test [3] and in test [4] was “inactive” throughout.
As to `CCCCCCCCCCCCCC(=O)OC(C)C`, the Potency entry in test [1], in test [2], in test [3], in test [5], in test [4] and in test [6] was “inactive” in each case.
As to `CCCCOCCOCCOC(C)=O`, the Potency result in test [1], in test [2], in test [3], in test [5], in test [4] and in test [6] was “inactive” in each case.
For the compound `CCCCCCCCCCCCCCCCCC(=O)OCC(O)CO` (configuration not stated), the Potency entry in test [2], in test [3], in test [5] and in test [4] was “inactive” in each case.
On to `CC1=C(/C=C/C(C)=C/C=C/C(C)=C/C(=O)O)C(C)(C)CCC1`, for which the Potency is 20 µM (active) and 35.5 µM (active) in test [2]; 71.1 µM (active) and 39.9 µM (active) and 34.7 µM (active) in test [3]. For the same compound, the Potency entry in test [5] is “inactive”.
`CO[C@H]1C=CO[C@@]2(C)Oc3c(C)c(O)c4c(O)c(c(/C=N/N5CCN(C)CC5)c(O)c4c3C2=O)NC(=O)/C(C)=C\C=C[C@H](C)[C@H](O)[C@@H](C)[C@@H](O)[C@@H](C)[C@H](OC(C)=O)[C@@H]1C`: the Potency entry in test [1], in test [5] and in test [4] was “inactive” throughout. Moreover, the Potency in test [2] is 35.8 µM (active) and 50.8 µM (active) and 9.77 µM (active).
`N[C@@H](Cc1c[nH]c2ccc(O)cc12)C(=O)O`: the Potency entry in test [2] and in test [4] was “inactive” each time. Moreover, the Potency is 27.5 µM (active) and 34.7 µM (active) in test [3]; 30.8 µM (active) and 30.9 µM (active) in test [5].
Regarding `CN(C)Cc1cc(CN(C)C)c(O)c(CN(C)C)c1`, the Potency result in test [2], in test [3], in test [5] and in test [4] was “inactive” throughout.
On to `N[C@@H](Cc1c[nH]c2ccccc12)C(=O)O`, for which the Potency in test [1] was 35.6 µM (active) and inactive; in test [2], 31.8 µM (active) and inactive; in test [3] it was 71.1 µM (active). Moreover, in test [4], the Potency result was “inactive”.
